This note sets out measurements from PubChem BioAssay (EPA / NIEHS).

Structures are written as SMILES. Where “and” joins values, the source holds several entries; their conditions need not be identical. Equal entries are not always repeated. Some compounds were tested as several samples or in several runs, with calls that do not always agree. Calls of active or inactive are those of the source. Rule for the calls: active = hit-call score of the fitted dose curve at least 0.9, where 1 is the maximum; inactive = score below 0.9.

The nature of the experiment: CCTE_Shafer_MEA_dev_per_network_spike_spike_number_mean: CCTE's Neural Network Formation Assay for Mean Number of Spikes in a Network Spike, Shafer Lab (AID 2284053). As for the experimental part: CCTE_Shafer_MEA_dev assay is conducted using Axion Biosystems 48 well microelectrode array (MEA) plates and Maestro recording system. Each well of the MEA plate contains a grid of 16 microelectrodes embedded in the culture surface. Electrically active cells, such as neurons, can be cultured over the electrodes, and electrical activity in these cells can be recorded extracellularly. The spontaneous firing of neurons is captured from each electrode on a microsecond timescale providing both temporally and spatially precise data. […] The CCTE_Shafer_MEA_dev assay uses primary cultures of rat cortical neurons. Recordings are made on days post-plating 5, 7, 9 and 12. As these cultures mature over time, neural networks develop functional activity and form cohesive networks in which electrical activity can be highly coordinated. CCTE_Shafer_MEA_dev_per_network_spike_spike_number_mean is 1 of 19 assay components of the CCTE_Shafer_MEA_dev assay. It measures the average number of spikes (action potential firings) in a network spike (temporally-clustered group of spikes across multiple electrodes) as the number of spikes that occur within a 0.05 s time window at the peak of a network spike divided by the total number of network spikes during a recording in a microelectrode array (MEA) using Axion Biosystems Maestro 768 channel amplifier with the AxIS adaptive spike detector. To collapse across multiple recordings made on days post-plating 5, 7, 9 and 12, the trapezoidal area-under-the-curve of the component is calculated.Data from the assay component CCTE_Shafer_MEA_dev_per_network_spike_spike_number_mean was analyzed into 1 assay endpoint. This assay endpoint, CCTE_Shafer_MEA_dev_per_network_spike_spike_number_mean, was analyzed in the negative analysis fitting direction relative to DMSO as the negative control and baseline of activity. Using a type of functional reporter, gain or loss-of-signal activity can be used to understand electrical activity.
On the day prior to culture, each well was coated thoroughly with 150 uL of 0.05% polyethyleneimine (PEI, Sigma Cat P3143) in 50 mM HEPES (Sigma Cat H7523) at a pH of 8. The plate was incubated at 37C for one hour. PEI was rinsed out with 500 uL of sterile water three times. Plates were stored at 4C until the day of culture. This culture was plated at a seeding density of 1.5 x 10^5 cells/well on a 48-well MEA plate, prepared as described above. Cells were administered via a 25 uL media/laminin ([…]; Sigma Cat L2020-1MG) drop directly onto the microelectrode array, as adding the cells with the laminin results in better attachment than pre-coating with laminin. After 2 hours, an additional 475 uL of cortical media was added and the cells returned to the incubator. Exposure starts at day 0 of plating and is continued over twelve days of network development until the experiment is terminated. Cells are fed with fresh medium on DIV 5 and 9, following the recordings on those days. The entire volume of media in the well is exchanged and any vehicle or compound treatment is renewed. Complete details are found in OP-NHEERL/ISTD/SBB/TJS/2015-03-r0 (available on request, email shafer.tim@epa.gov). Measurement of the electrical activity is non-invasive, and recordings can be made from the same plate over multiple different days of the culture. In cortical neurons, this allows for the measurement of extracellular action potentials over the period during which networks form in the MEA plate.
`CC(C)(C)c1ccc(CSc2cnn(C(C)(C)C)c(=O)c2Cl)cc1`: the AC50 is 0.00169 µM (active). Still for that read-out and setting: with `COC(=O)N(OC)c1ccccc1COc1ccn(-c2ccc(Cl)cc2)n1` the figure was 82.2 nM (active) and 11 nM (active). Turning to `N#Cc1nn(-c2c(Cl)cc(C(F)(F)F)cc2Cl)c(N)c1S(=O)C(F)(F)F` (stereo not drawn), the result was inactive.

In the case of `CCCCNC(=O)n1c(NC(=O)OC)nc2ccccc21`, the AC50 is 15 µM (active). Turning to `COP(=S)(OC)Oc1nc(Cl)c(Cl)cc1Cl`, the call was inactive. For the molecule `CCCCNC(=O)OCC#CI`, the AC50 is 2.76 µM (active) and 1.55 µM (active).

Regarding `Cc1ccc(-c2c(Cl)nc(C#N)n2S(=O)(=O)N(C)C)cc1`, the AC50 was 14.4 µM (active). Consider `CCNc1nc(Cl)nc(NC(C)C)n1`, for which the molecule was called inactive. As for `CCCCC(CC)COC(=O)c1ccccc1C(=O)OCC(CC)CCCC` (stereo not drawn), the call was inactive; the concentration at half-maximal activity (AC50) is 6.42 µM (active) and 4.63 µM (active). Turning to `CNC(=O)ON=CC(C)(C)SC`, the AC50 is 0.549 µM (active).

Take `COc1ccc(C(c2ccc(OC)cc2)C(Cl)(Cl)Cl)cc1`: the concentration at half-maximal activity (AC50) is 9.95 µM (active).

Take `CCOC(=O)CC(SP(=S)(OC)OC)C(=O)OCC` (stereo not drawn): the concentration at half-maximal activity (AC50) is 13 µM (active) and 8.1 µM (active). Still for that read-out and setting: with `CN(C)C(=S)SSC(=S)N(C)C` the figure was 0.00976 µM (active).

For the molecule `C=CCC1=C(C)[C@@H](OC(=O)[C@@H]2[C@@H](C=C(C)C)C2(C)C)CC1=O`, the call was inactive.

`CCCCOC(=O)c1ccccc1C(=O)OCCCC`: the concentration at half-maximal activity (AC50) was 72.1 µM (active).

Regarding `C=CC1(C)OC(=O)N(c2cc(Cl)cc(Cl)c2)C1=O` (stereo not drawn), the result was inactive. On to `C=CCC1=C(C)C(OC(=O)C2C(C=C(C)C)C2(C)C)CC1=O` (stereo not drawn), for which the result was inactive and the concentration at half-maximal activity (AC50) was 24.5 µM (active). For `CO/C=C(/C(=O)OC)c1ccccc1Oc1cc(Oc2ccccc2C#N)ncn1`, the half-maximal activity concentration (AC50) was 1.49 µM (active) and 1.1 µM (active). Regarding `COP(N)(=O)SC` (stereo not drawn), the outcome was inactive. As for `CCOc1cc(Oc2ccc(C(F)(F)F)cc2Cl)ccc1[N+](=O)[O-]`, the AC50 is 4.48 µM (active).

Regarding `Cc1c(F)c(F)c(COC(=O)C2C(/C=C(\Cl)C(F)(F)F)C2(C)C)c(F)c1F` (stereo not drawn), the AC50 was 1.98 µM (active).

Usually AC50 stands for the concentration giving half of the maximal activity seen.
